We go through ten compounds from PubChem BioAssay (NCI).

About 83,000 compounds went through this panel and 20% of them were active in at least one assay; those are over-represented in the sample as a whole.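 The test compound was applied at a single concentration to cells in 96-well plates for 48 hours, and percent growth was recorded.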 Values without a mark were called inactive. Activity calls are given as the source filed them. The calls were made as follows: active = growth percent below 10; inactive = the rest.

Some test systems named below: SR leukemia; RPMI-8226 leukemia; OVCAR-8 ovarian; OVCAR-5 ovarian; OVCAR-4 ovarian; SK-OV-3 ovarian; IGROV1 ovarian; OVCAR-3 ovarian; NCI/ADR-RES ovarian; T-47D breast; BT-549 breast; MDA-MB-435 melanoma; SW-620 colon; HCT-116 colon; HCC-2998 colon; KM12 colon; HS 578T breast; MCF7 breast.
What all share (assay): NCI-60 one-dose screen, 48 h (100 = growth as untreated, 0 = no growth, -100 = all killed)
Common to all, as to settings: 10 µM unless noted

Turning to `CCOC(=O)C1CCCN1C(=O)C1(NC(C)=O)CCCC1` (stereo not drawn), the growth in the experiment with SR leukemia is 102%; in the experiment with RPMI-8226 leukemia, 95.7%; in the experiment on OVCAR-8 ovarian it was 103%; in the experiment with OVCAR-5 ovarian, 96.4%; with OVCAR-4 ovarian, 105%; in the experiment with SK-OV-3 ovarian, 104%. The growth was 96.8% in the experiment on IGROV1 ovarian; 103% with OVCAR-3 ovarian; 103% in the experiment on NCI/ADR-RES ovarian; 100% in the experiment on T-47D breast; 95.5% in the experiment on BT-549 breast; 103% in the experiment on MDA-MB-435 melanoma. Moreover, the growth with SW-620 colon is 99.6%; with HCT-116 colon, 96.4%; in the experiment on HCC-2998 colon it was 108%; in the experiment with KM12 colon it was 91.2%.
With `O=C(N/N=C/c1coc2ccccc2c1=O)c1cc2oc(-c3ccccc3)cc2[nH]1`, the growth was 87.7% in the experiment on SR leukemia; 67% in the experiment on RPMI-8226 leukemia; 110% in the experiment on OVCAR-8 ovarian; 106% with OVCAR-5 ovarian; 98.7% with OVCAR-4 ovarian; 102% in the experiment on SK-OV-3 ovarian. In addition, the growth in the experiment with OVCAR-3 ovarian was 99.8%; in the experiment with HS 578T breast it was 107%; with NCI/ADR-RES ovarian, 118%; with T-47D breast, 84.7%; in the experiment with BT-549 breast, 77.2%; in the experiment on MDA-MB-435 melanoma, 100%. For the same compound, the growth was 97.2% with MCF7 breast, 96.5% in the experiment on HCT-116 colon, 98.8% in the experiment with HCC-2998 colon and 101% in the experiment with KM12 colon.
Take `c1cc[c]([Bi]([c]2ccccc2)[c]2ccccc2)cc1`: the growth in the experiment with SR leukemia was 102%; in the experiment on RPMI-8226 leukemia, 91%; with OVCAR-8 ovarian, 101%; in the experiment with OVCAR-5 ovarian, 99.3%; with OVCAR-4 ovarian, 89.3%; with SK-OV-3 ovarian, 111%. Further, the growth in the experiment on IGROV1 ovarian was 107%; in the experiment on OVCAR-3 ovarian, 105%; in the experiment with NCI/ADR-RES ovarian, 98%; in the experiment with BT-549 breast, 96.8%; in the experiment with MDA-MB-435 melanoma it was 90.4%; in the experiment with MCF7 breast, 97.5%. Moreover, the growth in the experiment on HCT-116 colon is 104%; in the experiment with KM12 colon it was 97.1%.
Consider `COc1ccc(-c2cn3ccnc3c(-c3ccc4ncn(C5CCCCC5)c4c3)n2)cc1`, for which the growth in the experiment with SR leukemia was 8.27% (active); in the experiment with RPMI-8226 leukemia, 4.37% (active); with OVCAR-8 ovarian it was 28.8%; in the experiment with OVCAR-5 ovarian, 41.2%; in the experiment on OVCAR-4 ovarian, 53.4%; in the experiment with SK-OV-3 ovarian, 25.7%. For the same compound, the growth was -26.5% (active) with OVCAR-3 ovarian; 20% in the experiment with HS 578T breast; 12.8% in the experiment with NCI/ADR-RES ovarian; -8.6% (active) in the experiment with T-47D breast; 31.1% in the experiment on BT-549 breast; -18.6% (active) in the experiment with MDA-MB-435 melanoma. Further, the growth is 22.2% in the experiment on SW-620 colon; 19.8% in the experiment with MCF7 breast; 8.72% (active) in the experiment with HCT-116 colon; 37.4% in the experiment with HCC-2998 colon; 16.8% in the experiment with KM12 colon.
For `CC(=O)c1nn(-c2ccc(C)cc2)cc1C(=O)c1cc2c(ccc3ccccc32)oc1=O`, the growth was 84% in the experiment on SR leukemia; 93.5% in the experiment on RPMI-8226 leukemia; 101% in the experiment on OVCAR-8 ovarian; 102% in the experiment on OVCAR-5 ovarian; 87.3% with OVCAR-4 ovarian; 80.4% in the experiment with SK-OV-3 ovarian. In addition, the growth with OVCAR-3 ovarian is 98.4%; in the experiment with HS 578T breast it was 96.7%; in the experiment on NCI/ADR-RES ovarian, 101%; in the experiment on T-47D breast, 75.2%; in the experiment on BT-549 breast, 85.5%; with MDA-MB-435 melanoma, 99%. The growth was 100% in the experiment with SW-620 colon, 89.4% in the experiment on HCT-116 colon, 103% in the experiment with HCC-2998 colon and 95.1% in the experiment with KM12 colon.
As to `Nc1ccc(S(=O)(=O)Nc2cc(F)cc(F)c2)cc1`, the growth is 112% in the experiment with SR leukemia; 106% in the experiment on RPMI-8226 leukemia; 102% in the experiment on OVCAR-8 ovarian; 55.5% in the experiment on OVCAR-5 ovarian; 101% in the experiment on OVCAR-4 ovarian; 104% in the experiment on SK-OV-3 ovarian. Further, the growth with IGROV1 ovarian is -22% (active); in the experiment on HS 578T breast, 92.7%; in the experiment on NCI/ADR-RES ovarian it was 117%; in the experiment with T-47D breast, 105%; in the experiment on BT-549 breast, 88.1%; with MDA-MB-435 melanoma, 102%. Besides, the growth in the experiment with SW-620 colon was 91.6%; in the experiment on MCF7 breast, 108%; in the experiment on HCT-116 colon it was 109%; with HCC-2998 colon it was 106%; in the experiment on KM12 colon it was 107%.
As to `C/C(=N\Nc1cccc(Cl)n1)c1ccccn1`, the growth was 6.31% (active) with SR leukemia; 20.8% in the experiment on RPMI-8226 leukemia; 20.2% with OVCAR-8 ovarian; 23.5% in the experiment on OVCAR-5 ovarian; 10.5% in the experiment with OVCAR-4 ovarian; 22.5% in the experiment on SK-OV-3 ovarian. Further, the growth with IGROV1 ovarian was 17%; in the experiment on HS 578T breast, 58.9%; in the experiment on NCI/ADR-RES ovarian, 0.96% (active); in the experiment on BT-549 breast, 22.9%; in the experiment on MDA-MB-435 melanoma it was 31.3%; in the experiment on MCF7 breast, 10.1%. Besides, the results for the growth in the experiment on HCT-116 colon and in the experiment on KM12 colon were 10% and 25.8%, respectively.
`CC[N+](C)(C)N`: the growth in the experiment with SR leukemia was 93.8%; in the experiment on RPMI-8226 leukemia, 101%; in the experiment with OVCAR-8 ovarian, 98.3%; with OVCAR-5 ovarian, 111%; in the experiment with OVCAR-4 ovarian, 102%; with SK-OV-3 ovarian, 109%. The growth in the experiment on IGROV1 ovarian was 111%; with HS 578T breast it was 108%; in the experiment with NCI/ADR-RES ovarian, 109%; in the experiment with T-47D breast, 103%; with BT-549 breast, 105%; with MDA-MB-435 melanoma, 109%. In addition, the growth in the experiment on SW-620 colon was 105%; in the experiment with MCF7 breast, 91.7%; in the experiment on HCT-116 colon it was 99%; with HCC-2998 colon it was 113%; in the experiment with KM12 colon it was 107%.
In the case of `N=C(N)N=Nc1ccc(NN=C(N)N)c2ccccc12`, the growth in the experiment with SR leukemia was 109%; in the experiment with RPMI-8226 leukemia it was 110%; with OVCAR-8 ovarian, 96.2%; with OVCAR-5 ovarian, 108%; in the experiment with OVCAR-4 ovarian, 106%; with SK-OV-3 ovarian, 88.1%. The growth is 107% in the experiment with IGROV1 ovarian; 127% in the experiment with OVCAR-3 ovarian; 110% in the experiment on NCI/ADR-RES ovarian; 81.1% with BT-549 breast; 115% in the experiment on MDA-MB-435 melanoma; 103% in the experiment with SW-620 colon. The growth with HCT-116 colon is 88.8%; with KM12 colon it was 109%.
`CCOC(=O)C1=C(c2ccccc2)NC(=O)NC1CN1C(=O)c2ccccc2C1=O` (stereo not drawn): the growth was -32.9% (active) in the experiment on SR leukemia; 97.9% in the experiment with RPMI-8226 leukemia; 111% in the experiment on OVCAR-8 ovarian; 100% in the experiment with OVCAR-5 ovarian; 107% with OVCAR-4 ovarian; 113% in the experiment on SK-OV-3 ovarian. In addition, the growth in the experiment with IGROV1 ovarian is 98.4%; in the experiment on HS 578T breast it was 105%; in the experiment with NCI/ADR-RES ovarian, 103%; in the experiment with T-47D breast it was 99%; in the experiment on BT-549 breast, 129%; in the experiment with MDA-MB-435 melanoma, 114%. For the same compound, the growth with SW-620 colon is 107%; in the experiment with MCF7 breast it was 98.3%; with HCT-116 colon it was 99.6%; in the experiment with HCC-2998 colon, 62.9%; in the experiment on KM12 colon, 113%.
